Source: PubChem BioAssay
Shown are actives, neighbours in structure and some others; about 3.1% of the full set was active somewhere.
LEDGF integ inh = blocks HIV-1 LEDGF/p75-dependent DNA integration. TR-FRET IN-LEDGF/p75 DNA integration, Eu/Cy5. inhibition, % at 3.7 µM. actives 0.64% (n = 370,000). AID 743269;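 active = inhibition above the screen-wide mean plus 3 SD, cut at about 13% in these data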;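 note: signal is the Cy5 over europium emission ratio at 671 and 618 nm; 0% = plate median of compound wells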
Rin1-Abl PPI inh = inhibitors of human Rin1-Abl protein interaction | actives 0.4% (n = 360,000) | P00519+Q13671 | inhibition, % at 7.35 µM | AID 588664 | TR-FRET Rin1/Abl binding, biochemical; in the data active = inhibition above about 5%, passing the limit was not always enough
UHRF1 binding = UHRF1 methyl-DNA binding inhibition. UHRF1 binding to methylated oligo, TR-FRET. AID 687016. Q96T88. actives 0.75% (n = 370,000). inhibition, % at 4.4 µM; in the data active = inhibition above about 21%;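 note: UHRF1 SRA domain binding a hemimethylated CpG hairpin DNA probe; 0% = median of test compound wells and 100% = reference inhibitor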
MBD2 inh = MBD2-methylated oligo binding inhibition | Q9UBB5 | TR-FRET, MBD2 binding to methylated oligonucleotide | inhibition, % at 4.4 µM | actives 0.31% (n = 370,000) | AID 686964; in the data active = inhibition above about 13%
proKLK7 act = activators of human kallikrein-7 zymogen. actives 0.9% (n = 370,000). purified proKLK7, EDANS-DABCYL substrate fluorescence; 100% is mature enzyme control, 0% vehicle. activation, % at 7 µM. P49862;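 active = activation above the mean of all tested compounds plus 3 SD, computed per campaign excluding outliers beyond control limits, cut at about 13% in these data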
Neddylation inh = cullin neddylation inhibition; P61081+Q13564; TR-FRET cullin neddylation, biochemical; calls only at 25 µM; actives 0.58% (n = 360,000); in the data active = inhibition above about 36%
Neddyl inh conf = confirmation of human cullin neddylation inhibitors | calls only at 25 µM | actives 13% (n = 1,800) | TR-FRET cullin neddylation biochemical assay | shares compounds with Neddylation inh; in the data active = inhibition above about 40%;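 note: neddylation substrate is the cullin 1 ring ligase complex with SKP2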
An asterisk follows results filed as active; i = inactive; nt = no result given; + = active, no number.

SMILES	LEDGF integ inh	Rin1-Abl PPI inh	UHRF1 binding	MBD2 inh	proKLK7 act	Neddylation inh	Neddyl inh conf
CCCCCNC(=O)C(c1ccncc1)n1c(=O)c(-c2ccccc2)nc2ccccc21 (stereo not drawn)	0	nt	-2	-1	4	+	i
CCCN(CC(=O)Nc1ccccc1C)C(=O)c1ccc(N2CCCC2)c([N+](=O)[O-])c1	0	-4	-5	-5	1	i	nt
Nc1ccc(C(=O)N/N=C2\CCCc3c2[nH]c2ccccc32)cc1	-1	-4	5	-3	0	+	i
Nc1nc2c(c(=O)[nH]1)CN(Cc1ccccc1)CC2	-4	1	-2	-5	0	+	i
Cc1c(NC(=O)C(C)Oc2cccc(F)c2)c(=O)n(-c2ccccc2)n1C (stereo not drawn)	-1	-1	2	-4	0	i	nt
CCn1c(SCC(=O)NN=Cc2cccc(OCc3ccccc3)c2)nnc1-c1ccc(OC)c(OC)c1	2	nt	-4	1	0	nt	nt
COc1ccc(-c2cc(C(=O)NNC(=O)c3csc(N4CCOCC4)n3)c3ccccc3n2)cc1	0	-2	-3	-6	3	+	i
N#Cc1cc(N2CCOCC2)nc2ccccc12	-2	2	-1	-2	1	+	i
COc1ccc(C(=O)NC2CCN(CC(=O)Nc3cccc(OC)c3)CC2)cc1	-3	1	0	0	0	i	nt
NCCC(=O)NC[C@H]1O[C@@H](n2cnc3c(N)ncnc32)[C@H](O)[C@@H]1O	5	-1	0	0	1	i	nt
CC(Oc1ccccc1F)c1ccnc2nc(/N=C/N(C)C)nn12 (stereo not drawn)	1	-2	0	1	0	+	i
CCOC(=O)c1oc2ccc3c(c2c1C)C(=O)CC1(CCN(C(=O)OCC)CC1)O3	4	-2	0	-6	0	i	nt
CCOC(=O)C1CCN(c2cc3c(cc2NC(=O)c2ccccc2OCC)n(C)c(=O)n3C)CC1	-3	-4	-1	3	1	+	i
CCC(=O)Nc1nnc(/C=C/c2ccccc2)s1	3	-4	-5	-4	-54	+	i
Cc1cc(C=O)c(C)c2c1[nH]c1ccccc12	-2	-3	0	1	-4	+	i
CCOC(=O)c1sc(S(C)=O)c2c1CCc1conc1-2 (stereo not drawn)	1	5	-5	-8	-1	i	nt
COc1cccc2c(=O)cc(C)n(CC(=O)Nc3cccc(C)c3)c12	-4	-1	-2	-3	1	+	i
C[C@@H](CO)NC(=O)c1ccc2c3n(nc2c1)-c1ccc(Cl)cc1CO3	4	-4	-2	-2	4	i	nt
O=C(NCc1ccccc1)C(c1cccc2ccccc12)n1c(=O)c(-c2ccccc2)nc2ccccc21 (stereo not drawn)	-1	nt	3	7	0	i	nt
COc1ccc(-c2cc3ccc(OCc4nn[nH]n4)cc3oc2=O)cc1OC	-1	0	0	-11	-25	+	+
CC(C)Cn1cc(C(=O)NCc2cccs2)c2c3ccccc3n(C)c2c1=O	1	1	-5	-10	0	+	i
CC(C)Oc1ccc(C(=O)Nc2c3c(nn2C(C)(C)C)CS(=O)(=O)C3)cc1	1	1	-1	-3	0	i	nt
O=C(Nc1cccc(C(F)(F)F)c1)c1cccnc1NCCc1ccccc1	-2	1	-2	4	-2	nt	nt
CC(C)NC(=O)/C(=C/c1ccco1)c1ccccc1	-2	3	1	-6	0	+	i
Cc1cc(NC(=O)c2ccc(NS(=O)(=O)c3ccc(C)c(C)c3)cc2)no1	3	nt	1	0	1	nt	nt
SMILES	LEDGF integ inh	Rin1-Abl PPI inh	UHRF1 binding	MBD2 inh	proKLK7 act	Neddylation inh	Neddyl inh conf
O=C(COc1ccc2c3c(c(=O)oc2c1)CCCC3)NCCCN1CCOCC1	-1	1	6	-2	0	+	i
CCOc1cc(C(c2c(C)[nH][nH]c2=O)c2c(C)[nH][nH]c2=O)ccc1O	4	-6	-10	-2	1	i	nt
O=c1cc(-c2ccco2)oc2ccccc12	1	-2	-13	0	2	+	+
CCN(CC)c1ccc(NC(=O)Nc2cccc3ccccc23)cc1	nt	1	nt	nt	nt	+	i
N#C[C@H](N)[C@H]1O[C@@H](n2ccc(=O)[nH]c2=O)[C@H](O)[C@@H]1O	12	nt	-10	-3	1	nt	nt
COC(=O)[C@H](CC(C)C)NC(=O)N1CCC(C)CC1	-2	-2	1	-3	1	i	nt
CC(=O)c1ccc(C(=O)Nc2ccc3c(c2)C(=O)NC3=O)cc1	2	-4	-1	-7	-3	+	i
Cc1cc(Oc2cccnc2)ccc1NC(=O)Cc1cn(C)c2ccccc12	-3	nt	0	5	1	nt	nt
CC(=O)c1ccc2c(c1)c(C#N)c1ccccc1[n+]2[O-]	7	-1	-10	-21	2	+	+
CN(C)c1cccc(C(=O)NCc2ccccc2)c1	0	0	0	-3	1	+	i
CC(C)(C)NC(=O)C(c1ccccc1)n1c(=O)c(-c2ccccc2)nc2ccccc21 (stereo not drawn)	0	nt	1	2	0	+	i
O=C(O)CCc1ccc(-c2cccs2)n1CC1CCCO1 (stereo not drawn)	-5	-3	5	3	5	+	i
COCCCNC(=S)N(Cc1cccnc1)Cc1ccc(OC)c(OC)c1	0	0	2	0	0	i	nt
CCOC(=O)N1CCN(C(=O)c2nn(C)c3c2CSc2ccccc2-3)CC1	-2	3	-2	-3	0	i	nt
Cc1ccc(N/C=C(\[N+](=O)[O-])S(=O)(=O)c2ccccc2)cc1	0	0	2	3	0	i	nt
COc1ccc2cc3cc(C(=O)N4CCCC(C)C4)oc3nc2c1 (stereo not drawn)	-3	2	-2	-4	0	+	i
Nc1ncnc2c1ncn2C1OC(COP(=O)(O)O)C(O)C1O (stereo not drawn)	-6	-3	-2	-2	1	+	+
